# PubChem BioAssay (Tox21)
# Records with an inconclusive call do not appear. Unmarked numbers belong to inactive results. Calls of active or inactive are those of the source. Calls follow the shape of the dose curve; as a rule, active = well fitted inhibition curve with a large enough effect in the repeat runs; inconclusive = weak or mixed curves; inactive = no such curve, though single readings can be large or run the other way.
# Target: Cytochrome P450 3A4 (Homo sapiens) (UniProt P08684)
# Experiment: Cytochrome P450 Family 3 Subfamily A Member 4 (CYP3A4) small molecule antagonists: luciferase reporter qHTS assay (AID 1671201); also: nearly all actives have a fitted effect of over 50% in size
# Conditions: P450-Glo CYP3A4 enzyme, luciferin luminescence, 1 h; series mostly up to 115 µM; activity change, negative = inhibition: at the top concentration
# Summary of the method: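 Recombinant human CYP3A4 converts a proluciferin substrate to luciferin over 1 h at room temperature after NADPH regeneration solution is added (compound preincubated 10 min); detection reagent stops reaction, luminescence read 20 min later as relative units.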
# % is scaled to controls: 0 for no effect and ±100 for the full control effect; potency is read from the fitted curve at half-maximal effect.
# Cytochrome P450 3A4 (Homo sapiens), sequence (P08684 whole entry, looked up): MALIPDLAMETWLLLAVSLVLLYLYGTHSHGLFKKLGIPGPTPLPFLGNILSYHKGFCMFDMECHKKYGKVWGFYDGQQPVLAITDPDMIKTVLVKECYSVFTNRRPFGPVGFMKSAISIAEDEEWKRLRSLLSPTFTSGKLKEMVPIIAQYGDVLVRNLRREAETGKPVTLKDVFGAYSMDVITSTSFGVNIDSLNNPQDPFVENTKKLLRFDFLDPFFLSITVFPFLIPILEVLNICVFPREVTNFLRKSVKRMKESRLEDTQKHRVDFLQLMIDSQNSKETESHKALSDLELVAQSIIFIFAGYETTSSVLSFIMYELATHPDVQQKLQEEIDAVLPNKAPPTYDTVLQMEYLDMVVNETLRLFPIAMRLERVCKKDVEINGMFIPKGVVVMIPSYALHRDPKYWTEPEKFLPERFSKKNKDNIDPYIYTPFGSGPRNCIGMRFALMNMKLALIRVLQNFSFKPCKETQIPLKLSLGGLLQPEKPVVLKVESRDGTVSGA
SMILES,"activity change, negative = inhibition",Potency
Cc1c(C)c([N+](=O)[O-])c(C(C)(C)C)c([N+](=O)[O-])c1C,48.2%,
O=C(O)c1ccc2cc(C(=O)O)ccc2c1,-0.225%,
Cc1c(C)c2c(c(C)c1OC(=O)c1cccnc1)CC[C@@](C)(CCC[C@H](C)CCC[C@H](C)CCCC(C)C)O2,11.1% [at 52.9 µM],
COc1ccc(NC(=O)CC(C)=O)cc1,1.97%,
CC(CO)Oc1ccccc1 (stereo not drawn),-7.17%,
CCC(=O)OC(=O)CC,1.73%,
CN1CCCCC1CCN1c2ccccc2Sc2ccc(S(C)=O)cc21 (stereo not drawn),10.3% [at 52.9 µM],
C=C(CC)C(=O)c1ccc(OCC(=O)O)c(Cl)c1Cl,,inactive
[Cl][Pt-2]([Cl])([Cl])[Cl],12.6%,
O=c1[nH]c2ccccc2n1CCCN1CCN(C(c2ccccc2)c2ccccc2)CC1,87.1% [at 52.9 µM],
O=[N+]([O-])c1cccc(C(F)(F)F)c1,0.32%,
Nc1ccc(NCCO)c([N+](=O)[O-])c1,,25.2 µM (active)
Fc1ccc(C(c2ccc(F)cc2)N2CCNCC2)cc1,-24.5% [at 52.9 µM],
CC1(C)CC(O)CC(C)(C)N1,0.389%,
OCC(F)(F)F,0.142%,
CCCCCCCCCCCCCC[N+](C)(C)C,,inactive
Cc1cc(C(C)(C)C)cc(C)c1CC1=NCCN1,1.21% [at 52.9 µM],
CC1(C)[C@@H](O)CC[C@]2(C)[C@H]3C(=O)C=C4[C@@H]5C[C@@](C)(C(=O)O)CC[C@]5(C)CC[C@@]4(C)[C@]3(C)CC[C@@H]12,-13.8%,
CCCCCCCCCCCCOC(=O)c1ccc(O)cc1,,35.9 µM (active)
C=C(C)c1cccc(C(=C)C)c1,5.36%,
CC(C)OC(=O)C(O)(CC(=O)O)CC(=O)O,4.73%,
Nc1nc2c(ncn2COCCO)c(=O)[nH]1,3.09% [at 52.9 µM],
Nc1nc(-c2ccccc2)cs1,,5.62 µM (active)
